NadD block = inhibitors of S. aureus NadD, primary screen, biochemical, colorimetric, uHTS; Nicotinate-nucleotide adenylyltransferase NadD (Staphylococcus aureus N315); purified NadD enzyme, colorimetric absorbance read-out; inhibition, % at 20 µM; hit rate 0.78% among 360,000; AID 602399, 2012; in the data active means inhibition above about 26%
DAGLB inhibitor = DAGLB lipase inhibitors, primary screen, biochemical, fluorescence, HTS | HEK293T DAGLB membrane lysate, EnzChek fluorogenic substrate | inhibition, % at 5.17 µM | hit rate 0.059% among 340,000; in the data active means inhibition above about 34%;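 further: 0% = enzyme with vehicle and 100% = wells lacking enzyme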
Neddylation inh = inhibitors of cullin neddylation, primary screen, biochemical, TR-FRET, uHTS, NAE and Ubc12. inhibition, % at 25 µM. hit rate 0.58% among 360,000. AID 651699, 2012; in the data active means inhibition above about 36%
ARNT-TACC3 inh = disruptors of ARNT/TACC3 protein interaction, primary screen, biochemical, AlphaScreen, single concentration; AlphaScreen His-ARNT PAS-B/GST-TACC3 binding, luminescence; TACC3 fragment carries E629A point mutation; inhibition, % at 9.99 µM; AID 623870, 2012; hit rate 0.66% among 390,000; Transforming acidic coiled-coil-containing protein 3 (Homo sapiens), Q9Y6A5;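 active means mean inhibition of replicates at least 50% and at least half of replicates each reaching 50%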;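 further: 0% = complete ARNT plus TACC3 wells and 100% = ARNT alone without TACC3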
sPLA2-III inh = human group III sPLA2 inhibitors, primary screen, biochemical, QFRET, BODIPY PC-A2 liposome substrate | Group 3 secretory phospholipase A2 (Homo sapiens), Q9NZ20 | QFRET BODIPY PC-A2 liposome hydrolysis, fluorescence | inhibition, % at 12.2 µM | hit rate 0.56% among 370,000;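 active means inhibition above mean plus 3 SD of compounds lying within the high and low control bounds, cut at about 19% in these data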;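 further: 0% = median of test compound wells and 100% = no enzyme DMSO wells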
Target sequence (Q9NZ20 whole entry, looked up): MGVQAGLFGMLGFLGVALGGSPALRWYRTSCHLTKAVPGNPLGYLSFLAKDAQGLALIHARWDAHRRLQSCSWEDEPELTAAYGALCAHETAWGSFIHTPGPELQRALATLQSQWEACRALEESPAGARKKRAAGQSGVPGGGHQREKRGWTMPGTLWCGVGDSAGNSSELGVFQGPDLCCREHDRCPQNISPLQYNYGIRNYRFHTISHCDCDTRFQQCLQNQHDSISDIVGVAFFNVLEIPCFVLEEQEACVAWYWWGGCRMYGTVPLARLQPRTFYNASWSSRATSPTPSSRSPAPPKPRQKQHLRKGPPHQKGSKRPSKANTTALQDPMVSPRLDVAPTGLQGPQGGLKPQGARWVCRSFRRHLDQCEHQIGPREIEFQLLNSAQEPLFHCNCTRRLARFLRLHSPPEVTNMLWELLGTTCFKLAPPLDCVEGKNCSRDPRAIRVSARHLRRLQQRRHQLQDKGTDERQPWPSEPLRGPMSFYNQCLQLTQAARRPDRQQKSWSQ
NadD conf = inhibitors of S. aureus NadD, confirmation, biochemical, colorimetric, single concentration; shares compounds with NadD block; purified S. aureus NadD, colorimetric enzyme assay; inhibition, % at 20 µM; hit rate 13% among 2,000; AID 624309, 2012; in the data active means inhibition mostly above about 42%, no sharp cut-off; inactive means mostly below about 42%
* hit, by the source's call; i = inactive; . = no result shown. An excerpt weighted towards active compounds, which were near 2% of everything screened.

SMILES	NadD block	DAGLB inhibitor	Neddylation inh	ARNT-TACC3 inh	sPLA2-III inh	NadD conf
O=C(N/N=C(\c1ccccc1)c1cccnc1)c1ccc(O)cc1	-6.0	-1.5	-2.6	-2.2	-2.1	.
Cc1ccc(N2CC(C(=O)Nc3nnc(SCC(=O)Nc4cc(C)on4)s3)CC2=O)cc1 (configuration not stated)	39.0*	-1.4	-13.5	0.7	-1.0	2.2
COc1ccccc1CNC(=O)C[C@H]1C=C[C@H](NC(C)=O)[C@@H](CO)O1	.	.	.	2.1	.	.
CCc1ccc(-c2cc(C(=O)Nc3ccc(S(=O)(=O)NC(C)=O)cc3)c3ccccc3n2)cc1	12.7	5.8	-16.1	17.8	-39.4	.
CCCc1c(C(=O)N/N=C/c2ccc(OCc3ccccc3)c(OC)c2)nnn1-c1nonc1N	34.7*	-1.3	35.7	.	2.1	16.6
COc1cc2ccccc2nn1	-5.6	-0.6	.	-2.8	-2.1	.
CC(C)c1ccc(/C=C2\SC(=O)N(CC(=O)NCCCn3ccnc3)C2=O)cc1	33.6*	-2.2	-32.2	8.3	-17.5	-4.6
Cc1ccc(C)c(S(=O)(=O)N2CCC(c3nc4c(nnn4Cc4ccc5c(c4)OCCO5)c(=O)[nH]3)CC2)c1	45.5*	2.4	-15.7	1.2	-39.6	10.0
CC(C)C#Cc1ccc2c(c1)O[C@@H](CN(C)C(=O)c1cccnc1)[C@@H](C)CN([C@@H](C)CO)S2(=O)=O	.	.	.	0.6	.	.
Cc1cc2n(n1)C(c1ccco1)Nc1ccccc1-2 (configuration not stated)	1.6	-1.5	30.1	6.3	-5.7	.
S=c1[nH]nc(-c2ccco2)n1/N=C/C=C/c1ccco1	-2.6	2.3	0.3	4.6	12.4	.
O=S(=O)(c1ccc(NC(=S)N/N=C/c2c3ccccc3cc3ccccc23)cc1)N1CCOCC1	33.6*	0.8	-23.0	.	1.5	28.1
O=C(c1ccc(Cl)c(S(=O)(=O)Nc2ccccc2C(=O)N2CCc3ccccc3C2)c1)N1CCc2ccccc2C1	46.9*	11.4	-6.1	-5.4	-42.1	32.9
O=S(=O)(Nc1ccc2c(c1)nc1n2CCN(Cc2ccccc2)C1)c1ccc(Cl)cc1	31.9*	-0.1	.	0.8	-21.7	43.3
C[C@H](CO)N1C[C@H](C)[C@@H](CN(C)Cc2ccc(C(=O)Nc3ccccc3N)cc2)Oc2c(NC(=O)c3nc4ccccc4s3)cccc2C1=O	.	.	.	25.7	.	.
CCOC(=O)c1sc(NC(=O)c2cc(-c3ccc(C)cc3)nc3ccccc23)c(C#N)c1C	41.9*	1.4	13.6	-3.4	6.3	11.2
CC1(c2ccccc2)CC(C)(C)n2c(O)c(C3=NC(=S)NC3=O)c3cccc1c32 (configuration not stated)	32.5*	9.6	7.2	-1.0	-4.7	-0.6
Nc1cc(N)cc(C(=O)OCC(=O)Nc2cc(S(=O)(=O)N3CCCCC3)ccc2Cl)c1	31.1*	2.0	4.2	-2.3	7.6	17.6
C[C@H]1CN([C@@H](C)CO)C(=O)c2cc(/C=C/c3ccccc3)cnc2O[C@@H]1CN(C)C(=O)C1CCCCC1	.	.	.	12.9	.	.
O=C(O)Cc1sc(N/N=C\c2ccccc2)nc1-c1ccccc1	46.9*	8.8	5.7	1.8	23.1*	54.8*
COc1cc(C#Cc2c(-c3cncn3C)n(C)c3ccc(Br)cc23)cc(OC)c1	17.2	3.7	-120.8	4.1	3.0	.
O=C(Nc1nnc(-c2cccs2)o1)c1cc(-c2ccccc2)nc2ccccc12	54.8*	8.7	0.0	31.9	-6.5	50.8*
COc1ccc2cc3[n+](cc2c1O)CCc1cc2c(cc1-3)OCO2	41.4*	.	1.8	.	7.5	32.5
Oc1c(Cl)cc(Cl)cc1/C=N/Nc1ncc(Br)cn1	24.5	-0.5	-9.1	3.4	1.8	.
C[C@@H]1CCCCO[C@H](CN(C)S(=O)(=O)c2ccc(Cl)cc2)[C@H](C)CN([C@@H](C)CO)C(=O)c2cc(NC(=O)c3ccncc3)ccc2O1	.	.	.	-0.5	.	.
SMILES	NadD block	DAGLB inhibitor	Neddylation inh	ARNT-TACC3 inh	sPLA2-III inh	NadD conf
Cc1cscc1-c1ccc(C(=O)Nc2c(C)cccc2C)o1	30.7*	.	-23.6	.	2.5	37.6
COc1cccc(N2CC(C(=O)Nc3nnc(SCC(=O)Nc4cc(C)on4)s3)CC2=O)c1 (configuration not stated)	40.9*	0.3	-51.8	-3.0	4.0	2.7
O=S(=O)(c1ccc(NC(=S)N/N=C/c2ccc(N3CCOCC3)cc2)cc1)N1CCOCC1	0.8	-0.2	.	-15.4	3.2	.
Cc1c(C(=O)N2CC3(CC(c4cccc(NC(=O)CC(c5ccccc5)c5ccccc5)c4)=NO3)C[C@@H]2C(N)=O)cc([N+](=O)[O-])cc1[N+](=O)[O-] (some centres not stated)	29.7*	4.2	-17.1	24.9	-17.1	48.2*
C[C@H](CO)N1C[C@H](C)[C@@H](CN(C)C(=O)C2CCC2)Oc2ncc(-c3ccc(F)cc3)cc2C1=O	.	.	.	-7.7	.	.
COc1ccc(Br)cc1CNC(=O)CN1C(=O)C(c2ccccc2)Oc2cccnc21 (configuration not stated)	58.5*	-1.3	-10.8	-13.7	-1.3	52.2*
O=C(N/N=C/c1ccccn1)c1cc(-c2ccc(Cl)cc2)nc2ccccc12	31.0*	1.4	6.8	-3.4	-2.1	6.1
O=C(c1ccccc1)c1ccc2nc(-c3ccco3)c(-c3ccco3)nc2c1	74.5*	4.3	-23.9	4.0	9.2	18.9
C[C@H](O)C#Cc1cnc2c(c1)C(=O)N([C@H](C)CO)C[C@H](C)[C@H](CN(C)Cc1ccc(-c3ccccc3)cc1)O2	.	.	.	18.5	.	.
O=C(Nc1ccc2c(c1)[C@@H]1C[C@@H](CC(=O)N3CCc4ccccc4C3)O[C@H](CO)[C@@H]1O2)NC1CCCC1	.	.	.	-11.9	.	.
CO[C@@H]1CN(C)C(=O)c2cc(NS(=O)(=O)c3cccc(C)c3)ccc2OC[C@H](C)NC[C@H]1C	.	.	.	2.2	.	.
O=C(C[C@H]1CC[C@@H](NC(=O)C2CC2)[C@H](CO)O1)NC1CCC1	.	.	.	-12.8	.	.
O=C(Nc1ccc(Cl)c(Cl)c1)Nc1nnc(-c2ccncc2)s1	60.9*	0.8	23.4	-13.5	2.3	9.2
O=C(C[C@H]1C[C@@H]2c3cc(NC(=O)Nc4ccccc4)ccc3O[C@@H]2[C@H](CO)O1)NCC1CC1	.	.	.	-1.0	.	.
Cc1ccc(Cc2cnc(NC(=O)/C(C#N)=C/c3ccc(-c4ccccc4[N+](=O)[O-])o3)s2)cc1	29.1*	0.2	-7.2	.	0.1	-1.0
